The panel holds about 83,000 compounds, 20% with a hit somewhere; the sample as a whole holds those more often.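 How to read the values: 0–100, growth inhibition (40 = 60% inhibited); 0, no net growth; -100 to 0, cell death (-40 = 40% of starting cells died; -100 = all dead).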 A number with no mark means an inactive call. Activity calls are given as the source filed them. How the source made its calls: active means growth percent below 10; inactive means the rest.

Some test systems named below: SR leukemia; RPMI-8226 leukemia; OVCAR-8 ovarian; OVCAR-5 ovarian; OVCAR-4 ovarian; SK-OV-3 ovarian; IGROV1 ovarian; OVCAR-3 ovarian; NCI/ADR-RES ovarian.
Holding throughout (test): NCI-60 one-dose screen, 48 h (100 = growth as untreated, 0 = no growth, -100 = all killed)
Settings in all cases: 10 µM unless noted

In the case of `O=C(Nc1ccc(-c2ccnc(Nc3ccc(N4CCOCC4)cc3)n2)cc1)[C@@H]1CCCN1`, the growth with SR leukemia is 4.92% (active); in the test with RPMI-8226 leukemia, 57%; in the test with OVCAR-8 ovarian, 72.2%; in the test with OVCAR-5 ovarian, 76.8%; with OVCAR-4 ovarian it was 71.4%; in the test on SK-OV-3 ovarian, 42.6%. Further, the growth in the test with IGROV1 ovarian was 60.8%; in the test on OVCAR-3 ovarian, 76.5%; in the test on NCI/ADR-RES ovarian it was 87.3%.
As to `Cc1cn(-c2cc(NC(=O)c3ccc(C)c(Nc4nccc(-c5cnccn5)n4)c3)cc(C(F)(F)F)c2)cn1`, the growth in the test on SR leukemia is 21.5%; in the test on RPMI-8226 leukemia, 54%; with OVCAR-8 ovarian, 47.1%; in the test on OVCAR-5 ovarian it was 79%; in the test with OVCAR-4 ovarian it was 99.7%; with SK-OV-3 ovarian it was 59.4%. In addition, the growth with IGROV1 ovarian was 85.1%; in the test with OVCAR-3 ovarian, 103%; with NCI/ADR-RES ovarian it was 63.8%.
With `NC(=O)c1c(OCc2c(F)cc(Br)cc2F)nsc1NC(=O)NCCCCN1CCCC1`, the growth in the test on SR leukemia is -34.4% (active); in the test on RPMI-8226 leukemia it was -26.3% (active); in the test on OVCAR-8 ovarian, 19.4%; in the test with OVCAR-5 ovarian, -14.8% (active); in the test on OVCAR-4 ovarian, -41.6% (active); with SK-OV-3 ovarian it was 52.2%. The figures for the growth with IGROV1 ovarian, with OVCAR-3 ovarian and in the test with NCI/ADR-RES ovarian were -32.4% (active), -34.1% (active) and 20.2%, respectively.
With `Cc1cc(C(=O)NOCCO)c(Nc2ccc(I)cc2F)n(C)c1=O`, the growth was 71.3% in the test on SR leukemia; 78.8% in the test on RPMI-8226 leukemia; 67.9% in the test on OVCAR-8 ovarian; 20.3% in the test on OVCAR-5 ovarian; 71.3% in the test with OVCAR-4 ovarian; 57.3% with SK-OV-3 ovarian. Further, the growth in the test with IGROV1 ovarian was 28%; with OVCAR-3 ovarian, 106%; in the test with NCI/ADR-RES ovarian, 76.2%.
For the molecule `CCc1nc(C(N)=O)c(Nc2ccc(N3CCC(N4CCN(C)CC4)CC3)c(OC)c2)nc1NC1CCOCC1`, the growth is 1.01% (active) in the test with SR leukemia; 28.3% in the test on RPMI-8226 leukemia; 39.6% in the test on OVCAR-8 ovarian; 26.5% with OVCAR-5 ovarian; 81.2% with OVCAR-4 ovarian; 4.92% (active) with SK-OV-3 ovarian. For the same molecule, the growth was 4.12% (active) in the test on IGROV1 ovarian, 53.4% with OVCAR-3 ovarian and 32% in the test with NCI/ADR-RES ovarian.
As to `CCn1c(-c2nonc2N)nc2c(C#CC(C)(C)O)ncc(OC[C@H]3CCCNC3)c21`, the growth with SR leukemia was 29.3%; in the test with RPMI-8226 leukemia it was 91.7%; in the test on OVCAR-8 ovarian it was 70.6%; in the test on OVCAR-5 ovarian it was 108%; with OVCAR-4 ovarian it was 68.5%; with SK-OV-3 ovarian, 15%. The results for the growth in the test with IGROV1 ovarian, in the test on OVCAR-3 ovarian and with NCI/ADR-RES ovarian were 23.9%, 41.3% and 95.6%, respectively.
For `Cc1cc(Nc2ncnc3ccc(NC4=NC(C)(C)CO4)cc23)ccc1Oc1ccn2ncnc2c1`, the growth in the test on SR leukemia is -14.4% (active); in the test on RPMI-8226 leukemia, 24.3%; with OVCAR-8 ovarian, 37.3%; in the test on OVCAR-5 ovarian, 14.3%; in the test on OVCAR-4 ovarian it was 44.2%; with SK-OV-3 ovarian it was 14.6%. For the same molecule, the growth in the test on IGROV1 ovarian is -19.6% (active); with OVCAR-3 ovarian it was 46.8%; in the test on NCI/ADR-RES ovarian, 63.3%.
Turning to `N[C@@H]1CCCN(c2c(/C=C3\SC(=O)NC3=O)cccc2-c2ccccc2)C1`, the growth is 22.1% in the test with SR leukemia; 13% with RPMI-8226 leukemia; 61.1% in the test with OVCAR-8 ovarian; 64.4% with OVCAR-5 ovarian; 11.4% in the test on OVCAR-4 ovarian; 63.6% in the test with SK-OV-3 ovarian. Moreover, the growth was 66.7% with IGROV1 ovarian, 54.2% in the test on OVCAR-3 ovarian and 88.1% with NCI/ADR-RES ovarian.
Regarding `CNC(=O)c1cc(Oc2ccc(NC(=O)Nc3cc(C(C)(C)C)nn3-c3ccc4ncccc4c3)c(F)c2)ccn1`, the growth in the test on SR leukemia was -8.95% (active); in the test on RPMI-8226 leukemia, 0.22% (active); in the test with OVCAR-8 ovarian, -30.2% (active); in the test on OVCAR-5 ovarian, -3.54% (active); in the test on OVCAR-4 ovarian, -13.6% (active); in the test with SK-OV-3 ovarian, -13.3% (active). The growth is -20.2% (active) with IGROV1 ovarian, 1.66% (active) in the test on OVCAR-3 ovarian and -23.1% (active) with NCI/ADR-RES ovarian.
Consider `C[C@@H](N)c1ccc(C(=O)Nc2ccnc3[nH]ccc23)cc1`, for which the growth was 9.45% (active) with SR leukemia; 64.7% with RPMI-8226 leukemia; 36.2% in the test with OVCAR-8 ovarian; 42.9% in the test with OVCAR-5 ovarian; 69.9% in the test with OVCAR-4 ovarian; -45.2% (active) in the test on SK-OV-3 ovarian. Also, the growth was 27.9% with IGROV1 ovarian, 57.9% with OVCAR-3 ovarian and 84% in the test with NCI/ADR-RES ovarian.
In the case of `CN[C@@H]1C[C@H]2O[C@@](C)([C@@H]1OC)n1c3ccccc3c3c4c(c5c6ccccc6n2c5c31)C(=O)N[C@H]4O`, the growth in the test with SR leukemia was 1.68% (active); in the test on RPMI-8226 leukemia, -46.2% (active); in the test with OVCAR-8 ovarian, -36.7% (active); in the test with OVCAR-5 ovarian, -2.9% (active); with OVCAR-4 ovarian it was 16%; in the test on SK-OV-3 ovarian, -68.5% (active). Besides, the results for the growth with IGROV1 ovarian, with OVCAR-3 ovarian and in the test on NCI/ADR-RES ovarian were 0.929% (active), -31.6% (active) and -39.1% (active), respectively.
For the molecule `C/C(=N\NC(=O)Cn1c(-c2ccc(S(C)(=O)=O)cc2)nc2ccccc21)c1ccc(Cl)cc1`, the growth in the test on SR leukemia is 87.9%; with RPMI-8226 leukemia it was 87.1%; in the test on OVCAR-8 ovarian, 80.9%; with OVCAR-5 ovarian, 106%; in the test with OVCAR-4 ovarian it was 100%; in the test with SK-OV-3 ovarian, 94.9%. The figures for the growth in the test on IGROV1 ovarian, in the test on OVCAR-3 ovarian and in the test on NCI/ADR-RES ovarian were 92.6%, 96.6% and 103%, respectively.
Take `O=C(Cc1ccc(-c2ccc(OCCN3CCOCC3)cc2)cn1)NCc1ccccc1`: the growth in the test on SR leukemia was 6.9% (active); with RPMI-8226 leukemia, 14.5%; in the test with OVCAR-8 ovarian, 1.32% (active); with OVCAR-5 ovarian it was 29.9%; in the test with OVCAR-4 ovarian it was 47.9%; with SK-OV-3 ovarian, -11.9% (active). Further, the growth was 15.5% with IGROV1 ovarian, 20.3% with OVCAR-3 ovarian and 0.0856% (active) in the test with NCI/ADR-RES ovarian.
As to `Cc1cc(Nc2cc(N3CCN(C)CC3)nc(/C=C/c3ccccc3)n2)n[nH]1`, the growth was -13.6% (active) with SR leukemia; 28.3% in the test on RPMI-8226 leukemia; 36.1% in the test with OVCAR-8 ovarian; 13.2% in the test on OVCAR-5 ovarian; 41% in the test on OVCAR-4 ovarian; 3.69% (active) in the test with SK-OV-3 ovarian. Besides, the results for the growth in the test on IGROV1 ovarian, in the test with OVCAR-3 ovarian and in the test on NCI/ADR-RES ovarian were -30.7% (active), 43.8% and 15.7%, respectively.

Values taken from PubChem BioAssay (NCI).
